ADAM17 inh: ADAM17 inhibition, QFRET primary screen | 0.83% of 370,000 active | recombinant ADAM17, EDANS/DABCYL FRET peptide cleavage | P78536 | inhibition, % at 6.95 µM;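 active = inhibition above the mean of compounds lying between control limits plus 3 SD, set per campaign, cut at about 8.5% in these data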;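 note: 0% = DMSO-only wells as the low control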
FAS TE block: blocks the thioesterase domain of human fatty acid synthase | P49327 | recombinant FAS-TE, OMFH fluorogenic substrate, fluorescence endpoint | inhibition, % at 15 µM | 0.67% of 360,000 active | AID 602261;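 active = compounds whose normalised, plate-corrected inhibition of enzyme fluorescence in the single-dose primary screen is 50% or more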;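 note: 0% = DMSO with enzyme and 100% = substrate without enzyme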
GRIN3A LBD mod: modulates the human NR3A ligand-binding domain | Tm shift relative to glycine control, % at 25 µM | 2.5% of 340,000 active | NR3A LBD differential scanning fluorimetry, Tm shift; 0% = protein alone, 100% = glycine-bound protein;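 active = melting temperature shift of at least 10% of the positive control shift, at one fixed dose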
ADAM10 inh: inhibitors of human ADAM10; O14672; recombinant ADAM10, EDANS/DABCYL FRET peptide cleavage, 3 h; inhibition, % at 7 µM; 0.62% of 370,000 active; AID 720582;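 active = inhibition above a per-campaign cutoff equal to the mean of compounds falling between control-based bounds plus 3 SD, cut at about 20% in these data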;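 note: 0% = DMSO wells while the 100% control is not disclosed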
Target sequence (O14672 214-748 limits assumed): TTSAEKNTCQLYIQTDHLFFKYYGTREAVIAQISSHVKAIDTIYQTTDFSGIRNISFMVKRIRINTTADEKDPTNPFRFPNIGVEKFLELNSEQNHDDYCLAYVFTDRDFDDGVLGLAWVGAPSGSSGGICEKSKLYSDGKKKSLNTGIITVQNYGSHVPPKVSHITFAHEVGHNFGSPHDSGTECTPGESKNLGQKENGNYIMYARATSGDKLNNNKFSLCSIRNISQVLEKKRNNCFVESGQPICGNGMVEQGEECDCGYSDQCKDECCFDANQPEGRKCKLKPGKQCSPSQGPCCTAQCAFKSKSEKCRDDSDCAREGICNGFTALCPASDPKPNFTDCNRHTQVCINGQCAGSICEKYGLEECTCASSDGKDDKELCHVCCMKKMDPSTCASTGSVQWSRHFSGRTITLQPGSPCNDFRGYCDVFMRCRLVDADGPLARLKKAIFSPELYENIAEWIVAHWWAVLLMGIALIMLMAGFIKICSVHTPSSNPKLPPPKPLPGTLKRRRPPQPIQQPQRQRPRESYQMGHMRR
HGIII-sPLA2 inh: Inhibits HGIII-sPLA2 liposome hydrolysis, primary screen; Q9NZ20; QFRET BODIPY PC-A2 liposome hydrolysis, fluorescence; 0.56% of 370,000 active; inhibition, % at 12.2 µM;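 active = inhibition above mean plus 3 SD of compounds lying within the high and low control bounds, cut at about 19% in these data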;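 note: 0% = median of test compound wells and 100% = no enzyme DMSO wells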
ADAM10 ctr: ADAM10 inhibition, counter-screen for ADAM17 exosite hits | shares compounds with ADAM17 inh | recombinant ADAM10, EDANS/DABCYL FRET peptide cleavage, 3 h | inhibition, % at 6.95 µM | 47% of 2,900 active;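 active = mean inhibition over the triplicate runs exceeds the activity threshold set in the earlier primary screen, cut at about 20% in these data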;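 note: 0% = DMSO wells and 100% = marimastat wells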
ADAM17 confirm: human ADAM17 inhibition, confirmation; recombinant ADAM17, EDANS/DABCYL QFRET peptide cleavage; shares compounds with ADAM17 inh; inhibition, % at 6.95 µM; 65% of 2,900 active;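 active = mean inhibition across replicates above the hit cutoff set in the primary screen, cut at about 8.5% in these data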;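 note: 0% = DMSO wells and 100% = marimastat wells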
Starred values were filed as active, the others as inactive; nt = no result given. A selection: hits, their analogues and other compounds. The true share with any hit is near 4.3%.

SMILES	ADAM17 inh	FAS TE block	GRIN3A LBD mod	ADAM10 inh	HGIII-sPLA2 inh	ADAM10 ctr	ADAM17 confirm
COc1ccc(NC(=O)COc2ccccc2Cc2ccccc2)cc1S(N)(=O)=O	11*	9	-9	19	-31	8	2
CCOC(=O)[C@]12CCCCC/C=C\1N(Cc1ccc(OC)cc1)C(=O)[C@H]2CC(=O)N1CCC(c2ccccc2)CC1	9.4*	nt	nt	11	10	11	7
COC(=O)C1=C(C)N(Cc2cccc(C(F)(F)F)c2)C(=NCc2ccc3c(c2)OCO3)NC1c1ccc(F)cc1 (configuration not stated)	9.9*	nt	nt	-7	14	19	12*
Oc1c(C(c2ccccn2)N2CCC(Cc3ccccc3)CC2)cc(Cl)c2cccnc12 (configuration not stated)	32*	nt	-3	12	8	23*	39*
O=C(N[C@H](Cc1ccccc1)C(=O)N(CCC1=CCCCC1)CC1CC1)[C@H]1O[C@@H](n2ccc(=O)[nH]c2=O)[C@H](O)[C@@H]1O	0	nt	nt	-4	-12	nt	nt
COC(=O)[C@]12C[C@H](CC(=O)NCCCCc3ccccc3)C(=O)N(Cc3ccccc3)C1=C[C@H](C(C)(C)C)O[C@@H]2C	5	nt	nt	15	-18	nt	nt
O=C(Cc1cc(=O)[nH][nH]1)N/N=C/c1ccccc1C(F)(F)F	3	nt	nt	5	-7	nt	nt
NC(Cc1ccc(F)cc1)c1csc(NC(=O)NC(c2ccccc2)c2ccccc2)n1 (configuration not stated)	8.8*	-2	nt	12	10	20*	9.3*
CCOC(=O)C1(C)CCCCCN1C(=O)c1ccc(OC)c(C(F)(F)F)c1 (configuration not stated)	8.7*	2	nt	6	-3	-3	-2
COc1ccc(C2CC3CN(C4CCCCC4)C(=O)C3N2C)cc1 (configuration not stated)	-6	nt	nt	-5	4	nt	nt
CC(C)(C)OC(=O)NCc1ccccc1/C=C/S(=O)(=O)NCCc1ccccc1	-1	nt	nt	5	-6	nt	nt
Cc1ccc(S(=O)(=O)N2C[C@@H](C)[C@]3(C2)[C@H](O)[C@H](OC(=O)NCc2ccccc2F)C[C@H]2C(=O)N(c4ccccc4)C(=O)[C@H]23)cc1	9.2*	28	nt	14	-56	37*	20*
CC[C@@H]1C=C(C(=O)O)[C@H](c2ccc(Cl)cc2)N1S(=O)(=O)c1ccc(C)cc1	8.6*	-11	3	1	-4	10	5
Cn1cc([N+](=O)[O-])c(C(=O)N/N=C\c2c[nH]c3ccccc23)n1	-1	8	-3	-3	0	nt	nt
CCc1nc2ccc(C(=O)Nc3ccc(OC)c(OC)c3)cn2c1N(CC)CCOC	-2	-5	nt	5	6	nt	nt
Cc1ccc(NC(=S)N/N=C/c2ccc([N+](=O)[O-])s2)cc1	11*	1	23*	-3	13	33*	19*
CC(=O)NNC(=O)CC(=O)Nc1nc(C23CC4CC(CC(C4)C2)C3)cs1	8.9*	2	-1	4	-26	-12	0
CC[C@@H]1C=C(C(=O)O)[C@H](c2ccc(C)cc2)N1S(=O)(=O)c1ccc(C)cc1	-3	-5	-1	-10	-5	nt	nt
COC(=O)N/N=C/c1cc([N+](=O)[O-])cc(Br)c1O	11*	-6	-14	18	8	6	4
COc1ccc(CC(=O)Nc2ccc3c(c2)OC2(CCCC2)O3)c(OC)c1	11*	16	nt	-3	-4	10	8
COC(=O)C1=C(C)N(Cc2cccc(C(F)(F)F)c2)C(=NCc2ccc3c(c2)OCO3)NC1c1cccc(C(F)(F)F)c1 (configuration not stated)	-2	nt	nt	0	-3	nt	nt
C/C(N)=C(/C#N)C(=O)CSc1nnc(Nc2cccc(C)c2C)s1	1	-6	-3	-9	-19	nt	nt
COc1ccc(NC(=O)C2=CC(c3ccc(OC)cc3)=NS(=O)(=O)N2C)cc1	10*	20	-7	11	-19	17	7
C#Cc1ccc([C@@H]2C=C(C(=O)Nc3ccccc3)O[C@H](OCC)[C@H]2CCCO)cc1	11*	4	-14	16	-11	11	8
CC(C)(C)c1ccc(OCc2nc(-c3ccccn3)no2)c(Br)c1	8.7*	16	-23	16	-10	15	18*
SMILES	ADAM17 inh	FAS TE block	GRIN3A LBD mod	ADAM10 inh	HGIII-sPLA2 inh	ADAM10 ctr	ADAM17 confirm
Cc1ccccc1OCc1nnc(SCC(=O)Nc2ccc3nc(SCC(=O)Nc4ccccc4)sc3c2)n1C	11*	-6	17*	12	-10	-43	-8
COC(=O)c1cccc(Nc2cc(C)n(-c3cccc(C(=O)OC)c3)c(=O)c2)c1	0	nt	nt	-8	1	nt	nt
COc1ccc(-n2c(SCC(=O)NCc3cccs3)nc3[nH]ncc3c2=O)cc1	2	-10	-1	-1	-3	nt	nt
C=CC[C@H](CC(=O)N[C@H](CO)Cc1ccccc1)C(=O)N[C@@H](COC(=O)[C@@H](CC=C)Cc1ccc(F)cc1)Cc1c[nH]c2ccccc12	2	12	-13	3	-89	nt	nt
O=C(N[C@H](C(=O)N1CCC[C@H]1C(=O)NCc1ccccc1)C1CCCCC1)c1ccccc1	-3	nt	nt	-3	-2	nt	nt
COc1cccc(CC(=O)Nc2ccc3c(c2)OC2(CCCC2)O3)c1	-2	14	-6	7	-10	nt	nt
COc1ccc(NC(=O)C2=CC(c3ccco3)=NS(=O)(=O)N2C)cc1	1	1	2	0	-9	nt	nt
Cc1ccc(S(=O)(=O)N2C3CCCCC3O[C@H]2CC(=O)c2ccc(F)cc2)cc1 (some centres not stated)	9.6*	nt	nt	13	-2	9	6
OC(c1ccccc1)c1ncc(-c2ccc(Cl)cc2)[nH]1 (configuration not stated)	4	-3	nt	0	4	nt	nt
S=C(NCc1ccco1)Nc1ccc(Cl)c(Cl)c1	10.0*	38	11*	11	-7	5	7
Cc1ccc(NC(=O)c2ccc(Nc3c([N+](=O)[O-])cc([N+](=O)[O-])cc3[N+](=O)[O-])cc2)cc1	10*	18	-3	17	10	23*	12*
OC(c1ccc(-c2ccccc2)cc1)c1ncc(-c2ccc(F)cc2)[nH]1 (configuration not stated)	11*	15	nt	19	1	23*	12*
Cc1cccc(NC(=O)Nc2nc3ncccn3c2-c2ccc(F)cc2)c1	-37	nt	nt	-140	-2	nt	nt
CC(C)CC1NC(=O)c2cc(Cl)ccc2-n2c1nc1cc(F)ccc1c2=O (configuration not stated)	8.7*	nt	nt	3	-3	0	-1
C[C@H]1CN([C@@H](C)CO)C(=O)c2cc(NC(=O)Cc3ccccc3)ccc2O[C@H]1CN(C)Cc1ccccc1	0	-11	-1	-3	-17	nt	nt
